The list is not random: actives were taken first. Their share in the collection is about 1.8%.
INS-1E GSIS act – primary screen for activators of insulin secretion dependent on glucose, INS-1E cells, GLuc reporter luminescence | INS-1E GLuc reporter insulin secretion, 2-3 h | actives 0.61% (n = 370,000) | activation, % at 16.6 µM;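 active = lowest replicate activation of at least 40%, so every replicate reaches that level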;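 note: 0% = median of neutral control wells and 100% = median of IBMX positive control wells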
RAD54 branch – blocks human RAD54 Holliday junction branch migration; Q92698; FAM/BHQ fluorescence; inhibition, % at 10.4 µM; actives 0.14% (n = 360,000);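 active = mean normalized replicate activity at least 40 and at least half of replicates scoring 40 or more; inconclusive = only one of the two criteria met; inactive = mean below 40 and under half of replicates reaching 40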;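 note: 0% = median of neutral control wells and 100% = median of positive control wells; inhibitors cause a drop in the FAM fluorescence signal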
EWS-Fli block – EWS/Fli transcriptional activity inhibition; A673 NR0B1-luciferase reporter, viability-normalised; inhibition, % at 12.6 µM; actives 0.67% (n = 350,000); AID 651661;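 active = mean inhibition of at least 50% after viability correction, with every replicate also passing that limit; inconclusive = mean reaches 50% but only one of two replicates passes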;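 note: firefly luciferase signal divided by Alamar Blue viability fluorescence both relative to DMSO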
LGR2 inh – Drosophila LGR2 receptor signaling inhibition; HEK293 LGR2, CRE-luciferase, bursicon-stimulated, 4 h; inhibition, % at 9.99 µM; actives 0.35% (n = 380,000); AID 720647;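 active = drop in luminescence signal, shown as inhibition above about 50% in the replicate tests, limit read from the data, passing the limit was not always enough; inconclusive = probably only some replicates passing the limit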;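 note: agonist challenge used bursicon conditioned medium at about half maximal strength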
RAD52 anneal inh – blocks human RAD52 DNA annealing | P43351 | recombinant RAD52 DNA annealing, FRET fluorescence | inhibition, % at 18.7 µM | actives 0.46% (n = 360,000) | AID 651710;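 active = every replicate showing at least 50% inhibition; inconclusive = mean inhibition at least 50% but not in every replicate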
Target sequence (P43351 whole entry, looked up): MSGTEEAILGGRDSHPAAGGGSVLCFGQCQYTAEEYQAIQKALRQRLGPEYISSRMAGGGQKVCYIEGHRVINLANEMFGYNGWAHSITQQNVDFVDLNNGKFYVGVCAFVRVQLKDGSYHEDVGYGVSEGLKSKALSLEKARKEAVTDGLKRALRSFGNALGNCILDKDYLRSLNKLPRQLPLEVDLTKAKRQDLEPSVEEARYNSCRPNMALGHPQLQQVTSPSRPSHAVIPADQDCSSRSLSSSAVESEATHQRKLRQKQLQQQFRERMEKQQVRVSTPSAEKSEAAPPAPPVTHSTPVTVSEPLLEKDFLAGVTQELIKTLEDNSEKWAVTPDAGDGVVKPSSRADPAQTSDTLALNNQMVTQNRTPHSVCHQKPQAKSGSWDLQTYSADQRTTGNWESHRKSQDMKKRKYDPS
CFTR F508del cor – CFTR F508del correction in bronchial cells; CFBE cells, YFP halide quenching; stimulated with forskolin plus potentiator P3; % fluorescence drop versus neutral controls; activity (quench increase), % at 7.58 µM; actives 0.36% (n = 350,000); AID 720511;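 active = mean added fluorescence quench of at least 8% versus neutral control, with both replicates also reaching 8%; inconclusive = only one of the mean or replicate conditions met; inactive = mean below 8% and not both replicates reaching 8%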;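 note: cells transiently co-express mutant CFTR-F508del with the halide-sensitive YFP; corrector assay measuring rescue of mutant channel to the surface after 24 h compound exposure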
Active calls of the source: *.

For O=C(NCCN1CCN(C(=O)c2ccccc2Cl)CC1)C(=O)NCc1ccccc1 the results were INS-1E GSIS act 159.8*, RAD54 branch -2.9, EWS-Fli block -3.3, LGR2 inh 0.7, RAD52 anneal inh -2.2 and CFTR F508del cor 1.0.
Cc1ccc(-c2nnn(CC(=O)N3CCN(c4nc5ccccc5s4)CC3)n2)cc1 was read as INS-1E GSIS act 211.1* and RAD54 branch -7.2.
For COc1ccc(C(=O)Nc2ccc3ccccc3n2)c(OC)c1OC the results were INS-1E GSIS act 9.7, RAD54 branch -5.3, EWS-Fli block 55.4*, LGR2 inh 89.3*, RAD52 anneal inh -5.0 and CFTR F508del cor 3.2.
C[C@H](CO)N1C[C@H](C)[C@H](CN(C)Cc2ccc(C(=O)O)cc2)OCCCC[C@H](C)Oc2ccc(NC(=O)c3ccncc3)cc2C1=O was read as INS-1E GSIS act 6.2, RAD54 branch -0.2, EWS-Fli block -10.6, LGR2 inh 17.4, RAD52 anneal inh 100.7* and CFTR F508del cor -0.2.
`Cc1ccc(/C=C2\SC(=S)N(CCCC(=O)Nc3ccccc3C(=O)O)C2=O)cc1` gave INS-1E GSIS act 2.3, RAD54 branch -11.7, EWS-Fli block 35.4, LGR2 inh 15.9, RAD52 anneal inh -8.5 and CFTR F508del cor -0.7.
COc1ccc(CN/C(C)=C(/C#N)C(N)=O)cc1OC was read as INS-1E GSIS act 64.7* and RAD54 branch -2.8.
Screening COc1ccc(C#Cc2ccc([C@H]3[C@H]4CN(C)CCCCN4[C@H]3CO)cc2)cc1 returned INS-1E GSIS act -2.3, RAD54 branch -2.4, EWS-Fli block -31.0, LGR2 inh -40.2, RAD52 anneal inh 51.8* and CFTR F508del cor -6.0.
`F[B-](F)(F)COCc1ccccc1C#Cc1ccccc1` gave INS-1E GSIS act 97.6*, EWS-Fli block -6.6, LGR2 inh -64.4, RAD52 anneal inh -3.6 and CFTR F508del cor 1.5.
C[C@@H]1CN([C@@H](C)CO)C(=O)Cc2cc(NC(=O)Nc3ccc(C(F)(F)F)cc3)ccc2O[C@@H]1CN(C)C(=O)Nc1cccc2ccccc12 was read as INS-1E GSIS act 2.9, RAD54 branch -2.9, EWS-Fli block 67.5*, LGR2 inh 5.1, RAD52 anneal inh 11.4 and CFTR F508del cor 2.2.
For N#C[C@@H]1[C@H](c2ccc(-c3ccc(F)cc3)cc2)[C@@H](CO)N1c1nc(-c2ccccc2)cs1 the results were INS-1E GSIS act -5.0, EWS-Fli block -3.3, LGR2 inh -8.3, RAD52 anneal inh 62.9* and CFTR F508del cor -0.3.
Screening CCC(C)c1ccc(NC(=O)c2ccco2)cc1 (centres undefined) returned INS-1E GSIS act -0.7, RAD54 branch -7.0, EWS-Fli block 58.0*, LGR2 inh 52.2*, RAD52 anneal inh -14.4 and CFTR F508del cor -0.4.
CCOc1ccc(NC(=O)C2CCN(S(=O)(=O)c3ccc4c(c3)N(C(C)=O)CCO4)CC2)cc1 was read as INS-1E GSIS act 6.1, RAD54 branch -9.9, EWS-Fli block 0.4, LGR2 inh 6.9, RAD52 anneal inh -10.2 and CFTR F508del cor 1.0.
`CCOC(=O)C(C)n1cnc2c(nnn2-c2ccc(C)cc2)c1=O` (centres undefined) gave INS-1E GSIS act 5.4, RAD54 branch 5.6 and LGR2 inh 7.9.
CC(Oc1ccc2c3c(c(=O)oc2c1)CCCC3)C(=O)NCCN1CCOCC1 (centres undefined) was read as INS-1E GSIS act 17.4, RAD54 branch -1.5, LGR2 inh 1.1, RAD52 anneal inh -15.9 and CFTR F508del cor 1.9.
For O=C(c1ccccc1)N1CCCCC1 the results were INS-1E GSIS act 9.0, RAD54 branch -13.1, EWS-Fli block -4.2, LGR2 inh 23.8, RAD52 anneal inh -11.5 and CFTR F508del cor -1.6.
`CCCSc1nnc(-c2cccc(S(=O)(=O)N(C)C)c2)n1-c1cc(OC)ccc1OC` gave INS-1E GSIS act -8.5, RAD54 branch 0.9 and LGR2 inh 0.4.
CO[C@@H]1CN(C)C(=O)c2ccc(NC(=O)C3CC3)cc2OC[C@@H](C)N(C(=O)c2cnccn2)C[C@H]1C was read as INS-1E GSIS act -7.5, RAD54 branch -8.7, EWS-Fli block -0.1, LGR2 inh -2.3, RAD52 anneal inh 9.3 and CFTR F508del cor 0.7.

High-throughput results as filed in PubChem BioAssay.
